Source: PubChem BioAssay AID504861 (Broad Institute, 2011)
Out of some 1,200 compounds screened, about 290 (24%) were called active. Roughly 3% stayed inconclusive and do not appear here. Only a sample is shown. Potency and affinity values are given separately. Values without a mark were called inactive.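 The calls were made as follows: active = compounds lowering cell viability signal with fitted half-maximal concentration at most ten times their highest tested concentration; inconclusive = flat fit with 30 to 70% signal loss, or poor fit; inactive = the rest.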

test: HEK293T cell viability reduction, dose response, cytotoxicity control for LMP1 NF-kB inhibitor project, CellTiter-Glo luminescence, cherry-picks (AID 504861); settings: CellTiter-Glo ATP luminescence, 48 h; series mostly up to 26 µM; activity change, negative = cytotoxicity: at the top concentration

| SMILES | activity change, negative = cytotoxicity [%] |
| --- | --- |
| COc1ccccc1-n1cc([C@@H]2C[C@H]3CN(c4ccccc4)C(=O)[C@]34CCCN24)cn1 | -10.5 |
| COc1ccc2cc(C(N)=O)/c(=N\NC(=O)c3ccccc3)oc2c1 | 8.96 |
| CCOC(=O)CNC(=O)CSc1nnc(NC(=O)c2ccc(C)cc2)s1 | 11.2 |
| Nc1cc(=O)[nH]c(SCCSc2cc(Cl)ccc2Cl)n1 | 8.12 |
| O=C(Nc1ccc(N2CCOCC2)cc1)c1cn2ccccc2n1 | -4.89 |
| COc1cc(/C=C(\C#N)c2ccccn2)ccc1OCc1ccccc1Cl | 3.91 |
| CN(C)CCN(Cc1ccc(Cl)cc1)c1ccccn1 | 9 |
| CCn1c2ccccc2c2cc(/C=N/n3c(C)nnc3C)ccc21 | -0.28 |
| Cn1cccc1C(=O)OCC(=O)Nc1ccc2c(c1)OCO2 | 10.4 |
| Cc1ccc2oc(C(=O)Nc3ccc(S(=O)(=O)Nc4onc(C)c4C)cc3)c(C)c2c1 | -4.22 |
| O=C(CN1C(=O)c2ccccc2S1(=O)=O)c1ccc(F)c(F)c1 | 6.66 |
| CC(=O)c1sc(NC(=O)C2COc3ccccc3O2)nc1C (centres undefined) | 1.27 |
| Cc1ccccc1NC(=O)CN1C(=O)S/C(=C\c2cccn2-c2cccc(C(=O)O)c2)C1=O | 18.8 |
| O=C(O)/C=C/c1ccc2ccccc2n1 | 5.78 |
| CCOC(=O)Nc1ccc2c(c1)N(C(=O)CN(C)C)c1ccccc1CC2 | 8.4 |
| CCOCCCNC(=O)CN1C(=O)/C(=C\c2ccc(C)cc2)Sc2ccccc21 | 1.27 |
| CCN(c1ccccc1)S(=O)(=O)c1ccc(Cl)c(NC(=O)Nc2ccc(Cl)cc2C#N)c1 | 0.681 |
| COc1ccc(-c2csc3ncnc(NCCO)c23)cc1 | -5.42 |
| COC(=O)c1cc2n(n1)CCN(Cc1ccccc1Cl)C2=O | 20.5 |
| CC1CN(c2cc(=O)n(-c3ccccc3)c(=O)[nH]2)CC(C)O1 (centres undefined) | 5.49 |
| Cc1nn(-c2ccccc2)c(Cl)c1C(=O)N1CCN(c2ncnc3c2cnn3-c2ccccc2)CC1 | -6.98 |
| CCc1cc2c(Sc3nc4ccccc4s3)ncnc2s1 | 3.61 |
| CC1(C)Cc2c(ccc3ccccc23)/C(=C/C(=O)N2CCCCC2)N1 | -4.53 |
| COc1ccc(NC(=O)NCCN2CCc3ccccc3C2)cc1 | 12.1 |
| COc1ccc2cc(-c3cc(C(=O)O)c4ccccc4n3)ccc2c1 | -2.9 |
| Cc1cc2cc(CN(Cc3ccco3)S(=O)(=O)c3c(C)ccc4nsnc34)c(=O)[nH]c2cc1C | 5.72 |
| CCCN(CC)c1ncnc2[nH]ncc12 | 6.36 |

| SMILES | activity change, negative = cytotoxicity [%] |
| --- | --- |
| COc1ccc(/C=N/Nc2cc(OC)ncn2)cc1 | -6.09 |
| CN(C)c1ccc(C=Cc2ccnc3c(O)cccc23)cc1 | 7.55 |
| COc1ccc(CC(C)NCC(O)c2ccc(O)c(NC=O)c2)cc1 (centres undefined) | 9.09 |
| COc1ccc(-n2c(SCC(=O)Nc3ccc4c(c3)OCO4)nc3c(c2=O)SCC3)cc1 | 14.8 |
| CCOCCCn1cnc2c3cc(F)ccc3n(C)c2c1=O | 4.26 |
| CC(C)(C)n1nc(-c2ccc(Cl)cc2)c2c(N)ncnc21 | 5.92 |
| CCc1ccc(/C=C2\SC(=S)N(CCCC(=O)NC3=NCCS3)C2=O)cc1 | 4.7 |
| CCOc1cc(/C=C2/C(=N)N3N=C(CC)SC3=NC2=O)ccc1OC(=O)c1ccco1 | 1.86 |
| COc1ccc(-c2cc(C(=O)N3CCCC3)no2)cc1 | -9.67 |
| O=Cc1ccc(-c2cccs2)s1 | 2.5 |
| COC(=O)c1ccc(CSc2nc3c(c(=O)n2-c2ccc(C)cc2)SCC3)o1 | 0.495 |
| Cc1ccc(-n2cc(C(=O)c3ccccc3O)cn2)cc1 | 1.39 |
| COc1ccc(C(=O)N=c2nc3ccccn3s2)cc1 | 0.856 |
| CC(=O)c1cc(C(=O)Nc2ccc(C(=O)O)cc2)oc1C | 6.62 |
| COc1ccc(NC(=O)/C(C#N)=C/c2cc(C)n(-c3ccc(N4CCOCC4)c([N+](=O)[O-])c3)c2C)cc1 | 12.6 |
| CCOC(=O)c1c(CSc2nc(C)cc(C)c2C#N)n(C)c2cc(Br)c(OC(C)=O)cc12 | 7.63 |
| CCOc1ccc(Nc2ncnc3ccc([N+](=O)[O-])cc23)cc1 | 0.16 |
| Cc1nc(SCC(=O)c2cccc([N+](=O)[O-])c2)n[nH]1 | 6.82 |
| CC(NC(=O)CNC(=O)OCc1ccccc1)C(=O)N1CC(O)CC1C(=O)OCc1ccccc1 (centres undefined) | 3.26 |
| CC(C)(C)OC(=O)N1Cc2ccccc2C[C@H]1C(=O)NCC(=O)Nc1ccc2c(c1)OCCO2 | 1.18 |
| COc1ccc(-n2cnc3c(cnn3CCC#N)c2=N)cc1 | 1.49 |
| Cc1ccn2c(c1)nc(=S)n2C(=O)c1ccccc1 | 4.84 |
| COc1ccc(NC(=O)c2cc3c(CO)cnc(C)c3oc2=Nc2cccc(F)c2)c(OC)c1 | 5.36 |
| N#Cc1c(Nc2ccccc2)sc(C(=O)c2ccc(F)cc2)c1N | -4.44 |
| C=CCn1c(SCc2csc(C)n2)nc2sc3c(c2c1=O)CCCC3 | 0.035 |
| CCn1c2ccccc2c2cc(/C=N/n3cn[nH]c3=S)ccc21 | -7.9 |
| O=C1CC(c2cccs2)Cc2nc(NC(=O)C3CC3)ncc21 (centres undefined) | 5.6 |
